Measured values taken from PubChem BioAssay (NCI).
About 83,000 compounds went through this panel and 20% of them were active in at least one assay; those are over-represented in the sample as a whole.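 Cell lines were cultured in 96-well plates, exposed to a single compound concentration, and assessed for percent growth 48 hours later.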 Values without a mark were called inactive. Activity calls are given as the source filed them. How the source made its calls: active means growth percent below 10; inactive means the rest.

How the values were obtained:
Assay in all cases: NCI-60 one-dose screen, 48 h (100 = growth as untreated, 0 = no growth, -100 = all killed)
Conditions in all cases: 10 µM unless noted
NCI-H23 lung = tested on: NCI-H23 lung
NCI-H322M lung = tested on: NCI-H322M lung
HOP-62 NSCLC = tested on: HOP-62 NSCLC
NCI-H460 lung = tested on: NCI-H460 lung
HOP-92 NSCLC = tested on: HOP-92 NSCLC
NCI-H522 lung = tested on: NCI-H522 lung
A549/ATCC NSCLC = tested on: A549/ATCC NSCLC
786-0 renal = tested on: 786-0 renal
COLO 205 colon = tested on: COLO 205 colon
K-562 leukemia = tested on: K-562 leukemia
MALME-3M melanoma = tested on: MALME-3M melanoma
MDA-MB-231 breast = tested on: MDA-MB-231 breast
RXF 393 renal = tested on: RXF 393 renal
SF-268 CNS = tested on: SF-268 CNS
SF-295 CNS = tested on: SF-295 CNS
SF-539 CNS = tested on: SF-539 CNS
UACC-257 melanoma = tested on: UACC-257 melanoma
M14 melanoma = tested on: M14 melanoma
HCT-15 colon = tested on: HCT-15 colon
DU-145 prostate = tested on: DU-145 prostate

| SMILES | growth (NCI-H23 lung) | growth (NCI-H322M lung) [%] | growth (HOP-62 NSCLC) | growth (NCI-H460 lung) | growth (HOP-92 NSCLC) [%] | growth (NCI-H522 lung) | growth (A549/ATCC NSCLC) [%] | growth (786-0 renal) | growth (COLO 205 colon) [%] | growth (K-562 leukemia) | growth (MALME-3M melanoma) | growth (MDA-MB-231 breast) | growth (RXF 393 renal) | growth (SF-268 CNS) [%] | growth (SF-295 CNS) [%] | growth (SF-539 CNS) | growth (UACC-257 melanoma) | growth (M14 melanoma) | growth (HCT-15 colon) [%] | growth (DU-145 prostate) |
| --- | --- | --- | --- | --- | --- | --- | --- | --- | --- | --- | --- | --- | --- | --- | --- | --- | --- | --- | --- | --- |
| Nc1ccc(-c2nc3cc(Oc4ccc(Oc5ccc6[nH]c(-c7ccc(N)cc7)nc6c5)cc4)ccc3[nH]2)cc1 | 78.6% | 118 | 107% | 95.2% | 104 | 73.7% | 96.8 | 92% | 75 | 94.9% | 81.4% | 103% | 107% | 113 | 63.4 | 102% | 95.8% | 94% | 100 |  |
| CCCCN1CCN(c2ccc3nc(-c4ccc5nc(-c6ccc(OC)c(OC)c6)[nH]c5c4)[nH]c3c2)CC1 | -66.1% (active) | 10.1 | -1.2% (active) | -35% (active) | 60.7 | -36.8% (active) | 28.4 | -85.9% (active) |  | -15.5% (active) | -62.3% (active) | -38.1% (active) | -98.5% (active) | 20.7 | 10.6 | -81.9% (active) | -3.47% (active) | -52.5% (active) | 46.1 | 2.42% (active) |
| CC(=O)c1ccc(NC(=O)Nc2ccc(S(=O)(=O)Nc3ccc(Cl)nn3)cc2)cc1 | 96.4% | 95.8 | 95.9% | 109% | 106 | 96.9% | 103 | 108% |  | 103% | 100% | 96.7% | 117% | 99.2 | 103 | 97.6% | 99.4% | 111% | 107 | 110% |
| CNC(=O)c1cc(Oc2ccc(CC(=O)Nc3cc(C(C)(C)C)cn3C)cc2)ccn1 | 50.2% | 93 | 56% | 74.8% | 84 | 75.1% | 68.9 | 89.7% |  | 35.5% | 50.6% | 67.8% | 105% | 86.4 | 45.4 | 68.3% | 56.5% | 84.7% | 93.8 | 93.9% |
| C[C@@H](C(=O)NCCCC#Cc1cnc(Nc2ccc(C#N)cc2)nc1NC1CC1)N(C)C(=O)/C=C/CN(C)C | 22.8% | 63 | 44.2% | 15.3% | 107 | 59.1% | 32.8 | 39.8% |  | 14.1% | 22.5% | 77.8% | -1.36% (active) | 48.4 | 25.9 | 9.99% (active) | 40.2% | 26.7% | 29.9 | 38.4% |
| O=C1CCC(N2C(=O)c3cccc(NCCCCCCOc4ccc(Nc5nccc(Nc6ccccc6)n5)cc4)c3C2=O)C(=O)N1 (stereo not given) | 62.6% | 91.6 | 84.2% | 83.6% | 84.1 | 76.6% | 81.6 | 91.9% |  | 46.8% | 76.7% | 86.6% | 94.7% | 88.7 | 73.3 | 89.1% | 73.1% | 88.1% | 86.7 | 97.8% |
| COc1ccc(-c2nocc2-c2cccs2)cc1 | 105% | 102 | 101% | 102% | 86.6 | 98.5% | 99.3 | 103% | 115 |  | 106% | 92.8% |  | 101 | 95.1 | 101% | 118% | 111% | 99.1 | 107% |
| N[C@@H](CC/[N+]([O-])=N/O)C(=O)O | 97.2% | 103 | 101% | 97.9% | 107 | 95.7% | 102 | 104% | 104 |  | 101% | 102% |  | 95.9 | 110 | 95% | 112% | 102% | 104 | 97.8% |
